Molecules are shown by their SMILES. Inconclusive results are not listed. Entries that show only a call come without a potency. Activity calls are given as the source filed them. The call rests on the fitted dose curve; in most records, active means well fitted activation curve with a large enough effect in the repeat runs; inconclusive means weak or mixed curves; inactive means flat fitted curve, though single readings scatter.
Potency means the concentration at half of the fitted maximal effect.

This assay is described as follows: A CellTox Green Cytotoxicity Assay to monitor cytotoxicity in HEK293 cells - 8 hour (AID 1224884). Further: nearly all actives have a fitted effect of over 35% in size. To be noted: CellTox Green fluorescence; series mostly up to 76.8 µM. From the text:
National Center for Advancing Translational Sciences [NCATS]
NIH Chemical Genomics Center [NCGC]
U.S. Environmental Protection Agency [EPA]
National Institutes of Environmental Health Sciences [NIEHS]
National Toxicology Program [NTP]
Cell-based models are critical for drug discovery. Determining the natural cytotoxic effects resulting from test compounds is an essential research activity. A CellTox Green Cytotoxicity Assay to monitor cytotoxicity in real time of continues cell culture during 40 hours of the compound treatment was used to screen Tox21 10K library compounds in Hek293 cells. CellTox Green Cytotoxicity Assay is a nonlytic, homogeneous, biofluorescent method to measure cytotoxicity in cell culture after experimental manipulation. The assay system uses a proprietary asymmetric cyanine dye that is excluded from viable cells but preferentially stains the dead cell's DNA. […] Viable cells produce no appreciable increases in fluorescence. Therefore, the fluorescence signal produced by the binding interaction with dead cell DNA is proportional to cytotoxicity.
The mixture of Hek293 cell suspension and reagents were dispensed at 600cells/6 ul/well in 1536-well tissue culture treated black solid bottom plates using a Multidrop dispenser. After the assay plates were incubated at a 37 C/5% CO2 incubator for 5 hours, 23 nL of compounds dissolved in DMSO, positive and negative controls was transferred to the assay plate by a pintool work station. The plates were incubated at 37 C for 40 hours. The fluorescence intensity were measured at 0h, 8h, 16h, 24h, 32h and 40h time points using ViewLux plate reader during compound treatment.
In the case of `CCCc1nc(C)c2c(=O)[nH]c(-c3cc(S(=O)(=O)N4CCN(CC)CC4)ccc3OCC)nn12`, the Potency entry was “inactive”. Take `O=C(c1ccco1)N1CCNCC1`: the Potency entry was “inactive”. Take `Cc1c(Cl)cccc1[N+](=O)[O-]`: the Potency entry was “inactive”. With `O=C(O)c1c2ccccc2cc2ccccc12`, the Potency entry was “inactive”. As for `CC(=O)c1ccc(Cl)c(Cl)c1Cl`, the Potency result was “inactive”. Turning to `NC(=O)c1ccccc1C(N)=O`, the Potency is 49.2 µM (active). In the case of `NCCOCCOCCN`, the Potency entry is “inactive”. With `CC1(C)[C@@H]2CC[C@]3(C2)[C@@H]1C(=O)CCC3(C)C`, the Potency entry is “inactive”. `CC(C(=O)O)c1ccc(/C=C2\CCCCC2=O)cc1` (stereo not given): the Potency entry is “inactive”. `OCC(O)c1ccccc1` (stereo not given): the Potency entry is “inactive”. For the compound `CCCOC(C)=O`, the Potency result was “inactive”. In the case of `CCC(C)C1N=C(C)C(C)S1` (stereo not given) it was “inactive”; in that of `CCC(=O)O[C@@H]1C[C@H]2CC[C@]1(C)C2(C)C`, “inactive”; in that of `Clc1nc2ccccc2nc1Cl`, “inactive”. With `CC1(C)C(=O)NC(=O)N1CO`, the Potency entry is “inactive”. In the case of `Cc1cccc(C)c1NC(=O)CN1CCCC1`, the Potency entry was “inactive”. As for `C=CC(C)(O)CC/C=C(/C)CCC=C(C)C` (stereo not given), the Potency entry was “inactive”. Regarding `N#CCCCC(C#N)CCC#N` (stereo not given), the Potency result is “inactive”. Turning to `CCCCCO`, the Potency entry is “inactive”. Take `Nc1ccc(F)cc1F`: the Potency result was “inactive”. With `N#Cc1ccc(CC(=O)c2cccc(C(F)(F)F)c2)cc1`, the Potency entry is “inactive”. In the case of `O=C(O)c1cccnc1Nc1cccc(C(F)(F)F)c1` it was “inactive”. For the compound `Clc1ccccc1-c1nc(-c2ccncc2)no1`, the Potency entry was “inactive”. With `CCn1nc(Cc2ccccc2)cc1C1CCN(C[C@H]2C[C@H](N(C)[C@@H](C(=O)O)C(C)C)C[C@@H]2c2cccc(F)c2)CC1`, the Potency result was “inactive”. In the case of `CCCCCCCCCCCCCCCCN` it was 19 µM (active); in that of `CCc1ccc(C(=O)C(C)CN2CCCCC2)cc1` (stereo not given), “inactive”. In the case of `CCc1ccc2c(c1)C(=O)c1ccccc1C2=O` it was “inactive”. For `Cc1cc(N)n(-c2ccccc2)n1`, the Potency entry is “inactive”. Turning to `C=CC(C)CCC=C(C)C` (stereo not given), the Potency result is “inactive”.

`COc1ccc(C(=O)c2ccc(C)cc2)c(O)c1`: the Potency result is “inactive”. For the compound `Oc1ccc(Oc2ccccc2)cc1`, the Potency entry is “inactive”. On to `CC(O)C(C)O` (stereo not given), for which the Potency result was “inactive”. In the case of `CCCCCCCCCCCCSCCOCCO`, the Potency result was “inactive”. `CCCCCCCCCC(C)C=O` (stereo not given): the Potency is 24.5 µM (active). On to `O=C1c2ccccc2C(=O)C1c1ccc2cc(S(=O)(=O)O)cc(S(=O)(=O)O)c2n1`, for which the Potency result is “inactive”. Consider `CCCCOC(=O)CC#N`, for which the Potency entry was “inactive”.

As for `CC(=O)CC/C=C(\C)CC/C=C(\C)CC/C=C(\C)CCC=C(C)C`, the Potency entry was “inactive”.

In the case of `COC(=O)/C=C/C(C)=C\C=C\C(C)=C\C=C\C=C(C)\C=C\C=C(C)\C=C\C(=O)O`, the Potency entry was “inactive”. In the case of `O=C(OCCN1CCOCC1)c1cccnc1Nc1cccc(C(F)(F)F)c1`, the Potency result was “inactive”. For the compound `Sc1nc(S)nc(S)n1`, the Potency result is “inactive”.

For the origin of these results see PubChem BioAssay (Tox21).
